Inconclusive results are not listed. The source made the active and inactive calls. The call rests on the fitted dose curve.
On the % scale 0 is the no-effect control and ±100 the full control effect.

The assay in a line: qHTS assay to identify small molecule agonists of H2AX - cell viability counter screen (AID 1224847). Further: top concentration of the series differs between compounds; nearly all actives have a fitted effect of over 30% in size. As to conditions: CHO-K1 viability, CellTiter-Glo luminescence, 3 h; series mostly up to 154 µM; activity change, negative = cytotoxicity: at the top concentration. An excerpt: National Center for Advancing Translational Sciences [NCATS]
NIH Chemical Genomics Center [NCGC]
U.S. Environmental Protection Agency [EPA]
National Institutes of Environmental Health Sciences [NIEHS]
National Toxicology Program [NTP]
U.S. Food and Drug Administration [FDA]
HTRF phospho-H2AX (Ser139) assay (Cisbio Bioassays, US) enables the quantitative detection of the histone variant H2AX when phosphorylated on serine 139. When double-stranded DNA breaks, either by ionizing radiation or endogenous physiological processes, H2AX becomes phosphorylated at Ser139. This phospho-Ser139 serves as a sensitive biomarker for the detection of such breaks, localizing the site of DNA repair. So, HTRF phospho-H2AX Ser139 is a pertinent assay to study genome stability, the cell cycle, DNA repair, and it serves as a biomarker for cancer, and to understand aging. Wild type CHO-K1 cells were used to identify the inducers of Phospho-H2AX Ser 139 from the Tox21 compound collections. Also cytotoxicity of the Tox21 10K compound library against the CHO-K1 cell line was tested by measuring the cell viability using CellTiter-Glo assay (Promega, Madison, WI).
Tox21 Assay Protocol Summary:
The CHO-K1 cells suspended in culture medium containing 10% FBS were dispensed at 1000 cells/ 3 ul/well in 1536-well white wall/solid bottom plates (Greiner Bio-One North America, NC) using a Multidrop Combi (Thermo Fisher Scientific Inc., Waltham, MA). After the assay plates were incubated at 37C overnight, 23 nl of compounds at 15 concentrations (from 5-48 columns) or positive control (from 1 to 4 columns) were transferred to the assay plates using a Pintool station (Wako, San Diego, CA) into each well resulting in a final DMSO concentration of 0.76%. After 3hr incubation at 37C, 3 uL/well CellTiter-Glo luminescent cell viability reagent (Promega Corporation, Madison, WI) was added using a Flying Reagent Dispenser (FRD) (Aurora Discovery, CA). After incubation at room temperature for 30 min, the luminescence intensity was read using a ViewLux plate reader (PerkinElmer, Waltham, MA).
(Quantitative high-throughput screening tests each substance at several concentrations.)
For the molecule `C=C(Cl)CCl`, the “activity change, negative = cytotoxicity” value is 1.92% (inactive).

On to `CC(Cc1ccccc1)NCCn1cnc2c1c(=O)n(C)c(=O)n2C` (stereo not given), for which the “activity change, negative = cytotoxicity” value is -1.33% (inactive).

Consider `C#CCOC(=O)/C=C(C)/C=C/CC(C)CCCC(C)C` (stereo not given), for which the “activity change, negative = cytotoxicity” value is 1.29% (inactive).

Turning to `CCCC[N+](=O)[O-]`, the “activity change, negative = cytotoxicity” value is -0.923% (inactive).

Consider `O=C(Cl)C(Cl)(Cl)Cl`, for which the “activity change, negative = cytotoxicity” value is -2.75% (inactive).

On to `C=CCN1CC[C@]23CCCC[C@H]2[C@H]1Cc1ccc(O)cc13`, for which the “activity change, negative = cytotoxicity” value is -2.2% [at 70.9 µM] (inactive).

Consider `ClCCCCCCCl`, for which the “activity change, negative = cytotoxicity” value is 0.948% (inactive).

For `COC1=CC(=O)O[C@@H](/C=C/c2ccccc2)C1`, the “activity change, negative = cytotoxicity” value was 0.814% (inactive).

In the case of `N=C(N)[Se]`, the “activity change, negative = cytotoxicity” value is -5.28% (inactive).

For the molecule `BrCC1CO1` (stereo not given), the “activity change, negative = cytotoxicity” value was 0.531% (inactive).

Turning to `CCNP(=S)(OC)O/C(C)=C/C(=O)OC(C)C` (stereo not given), the “activity change, negative = cytotoxicity” value was 2.02% (inactive).

Consider `COc1cc(CCN)cc(OC)c1OC`, for which the “activity change, negative = cytotoxicity” value was -6.06% (inactive).

For the molecule `CC(C)(N)Cc1ccc(Cl)cc1`, the “activity change, negative = cytotoxicity” value is -3.62% [at 70.9 µM] (inactive).

With `NNCc1ccccc1`, the “activity change, negative = cytotoxicity” value was 4.47% (inactive).

As for `CCCOC(=O)Cc1ccc(OCC(=O)N(CC)CC)c(OC)c1`, the “activity change, negative = cytotoxicity” value was -5.96% [at 70.9 µM] (inactive).

Take `CCCCCCCC(=O)Cl`: the “activity change, negative = cytotoxicity” value is 0.79% (inactive).

Regarding `O=C(O)c1c(Cl)ccc2cc(Cl)cnc12`, the “activity change, negative = cytotoxicity” value was -0.276% (inactive).

With `CC(C)(C1CCC(O)CC1)C1CCC(O)CC1` (stereo not given), the “activity change, negative = cytotoxicity” value was 4.67% (inactive).

For `N#CN`, the “activity change, negative = cytotoxicity” value is -3.37% [at 401 µM] (inactive).

With `C=CCC1(C(C)CC)C(=O)NC(=O)NC1=O` (stereo not given), the “activity change, negative = cytotoxicity” value is 0.413% [at 70.9 µM] (inactive).

Turning to `CCC(=O)OC1(c2ccccc2)CCN(C)CC1`, the “activity change, negative = cytotoxicity” value is -8.78% (inactive).

Take `O=C(O)C(F)(F)C(F)(F)C(F)(F)C(F)(F)C(F)(F)C(F)(F)F`: the “activity change, negative = cytotoxicity” value is -1.69% (inactive).

As for `CN(C)C(=O)Oc1cc(OC(=O)N(C)C)cc(C(O)CNC(C)(C)C)c1` (stereo not given), the “activity change, negative = cytotoxicity” value was -1.19% [at 70.9 µM] (inactive).

With `CCCOC(=O)c1cncn1C(C)c1ccccc1` (stereo not given), the “activity change, negative = cytotoxicity” value is 6.13% [at 70.9 µM] (inactive).

For the molecule `CC(C)c1ccc(O)cc1`, the “activity change, negative = cytotoxicity” value is -0.248% (inactive).

Take `CCC1(CC)C(=O)C=CNC1=O`: the “activity change, negative = cytotoxicity” value is -0.687% [at 70.9 µM] (inactive).

In the case of `CC(=O)CN(CC(C)=O)N=O`, the “activity change, negative = cytotoxicity” value was 8.44% (inactive).

For `CC(C)(N)Cc1ccccc1Cl`, the “activity change, negative = cytotoxicity” value is -0.37% [at 70.9 µM] (inactive).

As for `CCCCS(=O)(=O)Cl`, the “activity change, negative = cytotoxicity” value is 5.85% (inactive).

As to `Clc1ccc(C(Cl)(Cl)Cl)cn1`, the “activity change, negative = cytotoxicity” value was -4.82% (inactive).

Take `CCN(CCO)CCn1c(Cc2ccccc2)nc2c1c(=O)n(C)c(=O)n2C`: the “activity change, negative = cytotoxicity” value was -5.34% [at 70.9 µM] (inactive).

Take `CCCOc1nn(C(=O)NS(=O)(=O)c2ccccc2C(=O)OC)c(=O)n1C`: the “activity change, negative = cytotoxicity” value was 4.64% (inactive).

As for `S=C=S`, the “activity change, negative = cytotoxicity” value was 1.44% (inactive).

With `Brc1c(Br)c(Br)c(Br)c(Br)c1Br`, the activity change, negative = cytotoxicity is -1.61% [at 14 µM] (inactive).

`CC[C@@H](CO)NC(=O)[C@@H]1C=C2c3cccc4[nH]cc(c34)C[C@H]2N(C)C1`: the “activity change, negative = cytotoxicity” value was 0.622% [at 70.9 µM] (inactive).

Regarding `C=CC1(C)OC(=O)N(c2cc(Cl)cc(Cl)c2)C1=O` (stereo not given), the Potency result was “inactive”.

With `CC(C)[C@]12CC(=O)[C@H](C)[C@H]1C2`, the “activity change, negative = cytotoxicity” value was -1.17% (inactive).

On to `COc1ccc2c(C(=O)c3ccc(Cl)cc3)c(C)n(CC(=O)O)c2c1`, for which the “activity change, negative = cytotoxicity” value is 1.41% [at 70.9 µM] (inactive).

In the case of `CCOC(=O)N(C)N=O`, the “activity change, negative = cytotoxicity” value is 0.827% (inactive).

Take `BrCCc1ccccc1`: the “activity change, negative = cytotoxicity” value was 2.25% (inactive).
